Laboratory results reported in PubChem BioAssay AID2685 (National Center for Advancing Translational Sciences (NCATS), 2010).
Hit rate of the full screen: of about 320,000 compounds, about 2,100 (0.66%) were called active. About 53% were inconclusive and are not listed. Calls follow the shape of the dose curve; as a rule, active = well fitted inhibition curve with a large enough effect in the signal ratio, with a control signal flat (not every such curve was filed as active); inconclusive = small, poorly fitted or top-dose-only effect, or effect the other way, or a change in a side signal; inactive = flat fitted curve, though single readings scatter; the % refers to the signal ratio. The full list was thinned out, with actives kept by preference.

Test: qHTS Assay for Lipid Storage Modulators in Drosophila S3 Cells;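 as to cell number change: cells counted by Cell Tracker Red CMTPX staining in the red channel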; as to lipid storage change, negative = inhibition: % is scaled to controls: 0 for no effect and ±100 for the full control effect
Details: BODIPY lipid droplet fluorescence, 18-24 h, cells fed with added oleic acid; cell number change: measured here: cell count max response; series mostly up to 46.1 µM; lipid storage change, negative = inhibition: at the top concentration
In short: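 Laser-scanning cytometry quantifies lipid droplet accumulation (500–530 nm total intensity; droplet/cell object ratio) in oleic acid-fed (400 uM added) Drosophila S3 cells treated with a concentration series. 20 uM Triacsin C defined 100% inhibition.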
Potency is read from the fitted curve at half-maximal effect.

Row | Structure (SMILES) | lipid storage change, negative = inhibition | cell number change [%] | outcome | Potency
1 | CCOC(=O)C1CCN(C(=O)CCCn2nc(CC)n3c(cc4occc43)c2=O)CC1 |  | -12.6 | inactive | 
2 | CCOC(=O)c1ccc(N2C(=O)c3n[nH]c(C)c3C2c2ccc(OC)cc2)cc1 (stereo unspecified) | 4.29% (inactive) | -20.7 |  | 
3 | COc1ccc(/C=C/C(=O)c2ccc(O)cc2)cc1 | 0.146% (inactive) | -13.4 |  | 
4 | Cc1ccc(S(=O)(=O)n2nc(OC(=O)c3c(F)cccc3Cl)cc2N)cc1 |  | 5.65 | inactive | 
5 | Cc1cc(=O)oc2c(C)c(OCC(=O)N3CC[C@@]4(O)CCCC[C@H]4C3)ccc12 |  | 2.59 |  | 16.4 µM (active)
6 | CCS(=O)(=O)Nc1cccc(-c2ccc3nnc(-c4cccnc4)n3n2)c1 |  | -27 |  | 5.8 µM (active)
7 | Cc1[nH]nc(SCC(=O)N2CCCC2)c1[N+](=O)[O-] | -2.11% (inactive) | -4.82 |  | 
8 | CCOC(=O)[C@H]1[C@H]2COc3cc(OC)ccc3[C@@H]2N2C(=O)c3cc(F)c(F)cc3NC(=O)[C@@]12C |  | -3.7 |  | 6.51 µM (active)
9 | COC(=O)N1[C@H](Cc2ccccc2)C=C[C@]1(C)C(=O)NCc1ccccn1 | -3.63% (inactive) | 11.5 |  | 
10 | O=C(Nc1cccc(C(F)(F)F)c1)c1sc(Cl)nc1C(F)(F)F |  | -10.2 |  | 10.3 µM (active)
11 | Cc1cc(C)cc(N(CCC(=O)Nc2nnc(C)s2)S(=O)(=O)c2ccc(Cl)cc2)c1 | 13.3% (inactive) | -5.03 |  | 
12 | CCCNC(=O)Nc1nc(CC(=O)OCC)cs1 | -0.813% (inactive) | -16.9 |  | 
13 | CN(c1ccccc1)S(=O)(=O)c1cccc(NC(=O)CN2CCc3ccccc3C2)c1 |  |  | inactive | 
14 | CCN(CC)CC(=O)Nc1cccc2c1C(=O)c1ccccc1C2=O | 2.18% (inactive) | 7.09 |  | 
15 | CCOC1=C/C(=C/c2c(N)n3nc(CC(=O)N4CCCC4)sc3nc2=O)C=CC1=O |  | -5.2 | inactive | 
16 | CCOC(=O)CSc1nc2cc(S(=O)(=O)Nc3ccccc3OC)ccc2o1 |  | -16.6 |  | 29.1 µM (active)
17 | O=C1N=C2N(CCN3CCCCC3)c3ccccc3N2/C1=C\c1ccc([N+](=O)[O-])o1 | -28.5% (inactive) | 2.09 |  | 
18 | COc1ccc(CCNC(=O)CSc2c[nH]c3ccccc23)cc1OC | -1.63% (inactive) | 5.06 |  | 
19 | COc1cc(OC)cc(C(=O)Nc2ccc(C(=O)c3ccncc3)cc2)c1 | -7.33% (inactive) | 2.59 |  | 
20 | Cc1cccc(NC(=O)CSc2nc3ccccc3o2)c1 |  |  | inactive | 
21 | O=C(O)c1ccccc1C(=O)N1CC=C(c2ccccc2)CC1 | -0.597% (inactive) | 1.73 |  | 
22 | O=C(c1ccco1)N1N=C(c2ccc3nccnc3c2)CC1c1ccccc1 (stereo unspecified) | 2.86% (inactive) | 13.8 |  | 
23 | COc1cccc(C2CC(c3cccs3)=NN2C(=O)CSc2nc3ccccc3o2)c1OC (stereo unspecified) | -2.37% (inactive) | 8.7 |  | 
24 | Cc1ccnc(NC(=O)c2ccc(Br)s2)c1 | 1.19% (inactive) | 12.2 |  | 

Row | Structure (SMILES) | lipid storage change, negative = inhibition | cell number change [%] | outcome | Potency
25 | O=C(Nc1cccc(-n2cnnn2)c1)c1ccco1 | 9.61% (inactive) | -16.6 |  | 
26 | CC(CNC(=O)CCC(=O)N1CCOc2ccc(Cl)cc21)c1ccccc1 (stereo unspecified) |  | -20.2 |  | 0.92 µM (active)
27 | COc1cccc(NC(=O)C2C3C=CC4(O3)C2C(=O)N(CCN2CCCCC2)C4C(=O)NC2CCCCC2C)c1 (stereo unspecified) |  | 14.4 |  | 5.8 µM (active)
28 | O=S(=O)(NCc1ccccn1)C(F)(F)F | -17.1% (inactive) | 15.5 |  | 
29 | CSc1nc(-c2ccc(Cl)cc2Cl)[nH]c(=O)c1C#N |  | -67 |  | 32.6 µM (active)
30 | O=[N+]([O-])c1ccc(Cl)c(/C=N/N2CCN(Cc3ccccc3)CC2)c1 | 12.3% (inactive) | -3.29 |  | 
31 | O=C(COc1ccc([N+](=O)[O-])cc1)N1CCc2ccccc2C1 | 14.6% (inactive) | 20 |  | 
32 | O=C(c1ccco1)N(Cc1ccc(Cl)cc1)C1CCS(=O)(=O)C1 (stereo unspecified) |  | 5.9 | inactive | 
33 | COc1ccccc1N(CC(=O)Nc1ccccc1C(=O)N1CCCC1)S(C)(=O)=O |  | 1.61 |  | 18.4 µM (active)
34 | CN(C(=O)c1ccc(NC(=O)c2ccco2)cc1)c1ccccc1 |  | 5.45 |  | 8.2 µM (active)
35 | CCCCN(CC)C(=O)c1n[nH]c(=O)c2ccccc12 |  | -6.59 |  | 29.1 µM (active)
36 | COc1cccc(NS(=O)(=O)CC23CCC(CC2=O)C3(C)C)c1 (stereo unspecified) |  | -15 |  | 3.66 µM (active)
37 | Cc1ccc(N(C(=O)Cc2cccs2)C(C(=O)NC2CCCCC2)c2ccccn2)cc1C (stereo unspecified) | -10.6% (inactive) | 4.06 |  | 
38 | O=[N+]([O-])/C(=C\Nc1ccc(F)cc1F)S(=O)(=O)c1ccccc1 | 9% (inactive) |  |  | 
39 | CC(=O)C1=NN(c2ccc(Cl)cc2)C(c2ccc3c(c2)OCO3)N(C(C)=O)N1C (stereo unspecified) | 10.1% (inactive) | 4.72 |  | 
40 | O=C(NCc1ccc(F)cc1)C1CCCN1C(=O)Nc1ccc(F)cc1 (stereo unspecified) | 10.1% (inactive) | 12.2 |  | 
41 | CCc1ccc(/C=N\n2cnnc2)cc1 | -2.9% (inactive) | 2.5 |  | 
42 | O=C(C1CCN(C2CCN(C/C=C/c3ccccc3)CC2)CC1)N1CCOCC1 | 0.713% (inactive) | 7.25 |  | 
43 | CN(C)CCOC(=O)c1ccc2c(c1)S(=O)(=O)c1ccccc1C2=O | 17.4% (inactive) | 0.995 |  | 
44 | Cc1ccc(C(=O)C(OC(=O)CCC(=O)Nc2cccc(C)c2)c2ccccc2)cc1 (stereo unspecified) | -7.6% (inactive) | -1.69 |  | 
45 | COCCCNC(=O)CN(c1cccc(Cl)c1)S(C)(=O)=O |  | -7.55 | inactive | 
46 | CCO[C@H]1OC(C(=O)N2CCCCCCC2)=C[C@@H](c2ccccc2)[C@@H]1CCCO | -17.1% (inactive) | -2.78 |  | 
47 | CC(C)(/C=N/O)N(O)C=C1C=CC(=O)C=C1 | 0.34% (inactive) | 1.11 |  | 
